In experiment [1] the target is Glutathione peroxidase 1 (Homo sapiens) (UniProt P07203). As to the kind of experiment: Primary qHTS Assay for Inhibitors of Recombinant Selenoprotein Glutathione Peroxidase 1 (GPX1) (AID 1845191). Further: nearly all actives have a fitted effect of over 65% in size. Further: potency means the concentration at half of the fitted maximal effect. In a few lines: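 GR-coupled readout: NADPH consumption tracked by fluorescence, ex 340/em 450 nm, at t=0 and after 15 min at RT. Final mix 10 nM GPX1, 1 mM GSH, 0.5 mM CHP, 0.5 mM NADPH, 100 nM GR, 0.01% BSA, following 30 min enzyme–compound preincubation.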
Chain of Glutathione peroxidase 1 (Homo sapiens) (P07203 whole entry, looked up): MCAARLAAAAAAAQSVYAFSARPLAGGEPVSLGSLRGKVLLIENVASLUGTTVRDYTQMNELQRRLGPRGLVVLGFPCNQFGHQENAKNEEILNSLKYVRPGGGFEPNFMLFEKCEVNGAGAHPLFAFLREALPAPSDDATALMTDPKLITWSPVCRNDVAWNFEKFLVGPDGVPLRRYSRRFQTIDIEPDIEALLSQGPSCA

In experiment [2] the target is Phospholipid hydroperoxide glutathione peroxidase GPX4 (Homo sapiens) (UniProt P36969). Nature of the experiment: Primary qHTS Assay for Inhibitors of Recombinant Selenoprotein Glutathione Peroxidase 4 (GPX4) (AID 1845192). Further: nearly all actives have a fitted effect of over 65% in size. Further: potency means the concentration at half of the fitted maximal effect. In outline: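 Steps: GPX4 plus compound, 30 min RT; add GR/GSH/NADPH master mix; start with cumene hydroperoxide; read 340/450 nm fluorescence at 0 and 15 min. Finals were 200 nM GPX4, 1 mM GSH, 0.5 mM CHP, 0.5 mM NADPH, 100 nM GR.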
Chain of Phospholipid hydroperoxide glutathione peroxidase GPX4 (Homo sapiens) (P36969 whole entry, looked up): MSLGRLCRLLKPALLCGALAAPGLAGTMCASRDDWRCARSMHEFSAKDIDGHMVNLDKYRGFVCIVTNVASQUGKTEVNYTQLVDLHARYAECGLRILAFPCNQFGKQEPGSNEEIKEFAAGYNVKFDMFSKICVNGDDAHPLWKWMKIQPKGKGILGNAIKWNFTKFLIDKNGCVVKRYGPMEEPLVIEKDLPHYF
For orientation: In qHTS, concentration-response curves come from the screen itself.

For experiment [3], the target named is Luciferin 4-monooxygenase (Photinus pyralis) (UniProt P08659). As to the kind of experiment: Primary firefly luciferase (FLuc) qHTS assay for identification of artifact compounds. (AID 1845220). Further: nearly all actives have a fitted effect of over 60% in size. Further: potency means the concentration at half of the fitted maximal effect. In outline: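 D-luciferin and ATP (10 uM each, final) in Tris acetate buffer pH 7.6 were incubated with compounds for 15 min at room temperature. The reaction was started with 10 nM Photinus pyralis luciferase and luminescence read after 5 min. Percent inhibition was fitted to a 4-parameter Hill equation.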

The test system of experiment [4] is Nanoluciferase (engineered Oplophorus gracilirostris luciferase). Nature of the experiment: Primary Nanoluciferase (NLuc) qHTS assay for identification of artifact compounds. (AID 1845222). Further: series mostly up to about 54 µM. In outline:
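Diluted conditioned medium from NLuc-expressing S16 cells treated with compounds for 15 min at room temperature, then Nano-Glo substrate added; luminescence read after 5 min. Percent inhibition versus no-enzyme and DMSO controls fitted to 4-parameter Hill equation.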

Experiment [5] in a line: Primary redox qHTS assay for identification of artifact compounds. (AID 1845223). Further: potency means the concentration at half of the fitted maximal effect. In a few lines:
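Redox-cycling detection via DTT (250 uM final) oxidation coupled to Amplex Red (25 uM)/HRP (250 mU/mL) in HBSS. 15 min preincubation plus 30 min after DTT, room temperature. Ex/Em 525/598 nm; 4-parameter Hill fit against DMSO and 10 uM DA3003.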

Each structure is given as a SMILES string. Records with an inconclusive call do not appear. Calls of active or inactive are those of the source. The call rests on the fitted dose curve; in most records, active means well fitted curve in the direction sought with a large enough effect; inconclusive means small, poorly fitted or top-dose-only effect, or another doubt; inactive means no such curve, though single readings can be large; an effect the other way counts as inactive or inconclusive.

`COc1ccc2c(c1)C(C(=O)N(Cc1ccc(N(C)C)cc1)c1ccc(C(C)C)cc1)CCC2` (stereo not given): the Potency entry in experiment [1], in experiment [2], in experiment [3], in experiment [4] and in experiment [5] was “inactive” each time.

For the compound `N#Cc1cc(-c2ccnc(Nc3ccc(N4CCOCC4)cc3)n2)ccc1OC1CCOCC1`, the Potency result in experiment [1], in experiment [2], in experiment [3], in experiment [4] and in experiment [5] was “inactive” throughout.

As to `O=C(O)CCc1nccc2c1[nH]c1ccccc12`, the results for the Potency in experiment [1] and in experiment [2] were 25.5 µM (active) and 22.7 µM (active), respectively. Moreover, the Potency result in experiment [3], in experiment [4] and in experiment [5] was “inactive” throughout.

With `CN1CCN(C2=Nc3ccccc3Nc3ccc(OS(=O)(=O)C(F)(F)F)cc32)CC1`, the Potency entry in experiment [1], in experiment [2], in experiment [3], in experiment [4] and in experiment [5] was “inactive” throughout.

Turning to `C=C1C(=O)O[C@@H]2C3=C(C)CCC[C@]3(C)CC[C@@]12O`, the Potency entry in experiment [1], in experiment [2], in experiment [3], in experiment [4] and in experiment [5] was “inactive” throughout.

As for `C=CC(=O)Nc1ccc(CN2C(=O)N(c3cc(OC)cc(OC)c3)Cc3cnc(Nc4ccc(N5CCN(C)CC5)cc4)nc32)cc1`, the Potency entry in experiment [1], in experiment [2], in experiment [3], in experiment [4] and in experiment [5] was “inactive” each time.

`COc1ccc(C2Oc3c(OC)cc(CCCO)cc3C2COC2OC(CO)C(O)C(O)C2O)cc1OC` (stereo not given): the Potency entry in experiment [1], in experiment [2], in experiment [3], in experiment [4] and in experiment [5] was “inactive” each time.

`CCn1c2ccccc2c2cc(Nc3ccnc(NCCCN4CCOCC4)n3)ccc21`: the Potency result in experiment [1], in experiment [2], in experiment [3], in experiment [4] and in experiment [5] was “inactive” throughout.

`O=c1ccc2ccc(OCCCCN3CCN(c4cccc5sccc45)CC3)cc2[nH]1`: the Potency result in experiment [1], in experiment [2], in experiment [3], in experiment [4] and in experiment [5] was “inactive” in each case.

Turning to `COc1cc2c(cc1OC(C)C)[C@H](c1ccc(Cl)cc1)N(c1ccc(N(C)CC3CCC(N4CCN(C)C(=O)C4)CC3)cc1)C(=O)C2` (stereo not given in full), the Potency result in experiment [1], in experiment [2], in experiment [3], in experiment [4] and in experiment [5] was “inactive” throughout.

As for `C/C1=C/CCC2=CC(OC2=O)C(C)(C)/C=C/C1=O` (stereo not given), the Potency entry in experiment [1], in experiment [2], in experiment [3], in experiment [4] and in experiment [5] was “inactive” each time.

Take `CC[C@H](C)/C=C(C)/C=C/C1=CC2=C(Cl)C(=O)[C@](C)(O)[C@H](OC(C)=O)[C@H]2CO1`: the Potency result in experiment [1], in experiment [2], in experiment [3], in experiment [4] and in experiment [5] was “inactive” each time.

On to `C=C1C(=O)O[C@@H]2C[C@H](C)[C@@H]3CC(=O)[C@H](O)[C@@]3(C)C[C@H]12`, for which the Potency entry in experiment [1], in experiment [2], in experiment [3], in experiment [4] and in experiment [5] was “inactive” each time.

In the case of `O=c1[nH]cnc2c([C@@H]3N[C@H](CO)[C@@H](O)[C@H]3O)c[nH]c12`, the Potency entry in experiment [1], in experiment [2], in experiment [3], in experiment [4] and in experiment [5] was “inactive” throughout.

Consider `CCC(C)/C=C(C)/C=C/C1=CC2=C(Cl)C(=O)C(C)(OC(C)=O)C(=O)C2(O)C(OC)O1` (stereo not given), for which the Potency result in experiment [1], in experiment [2], in experiment [3], in experiment [4] and in experiment [5] was “inactive” throughout.

Regarding `CCOc1cn(-c2ccc(F)cc2C)nc1C(=O)Nc1ccc(Oc2ccnc3cc(OC)c(OC)cc23)c(F)c1`, the Potency entry in experiment [1], in experiment [2], in experiment [3], in experiment [4] and in experiment [5] was “inactive” throughout.

For `C=CC(=O)N1CCC[C@@H](n2nc(-c3cccc(C(=O)Nc4ccc(C(C)C)c(C)c4)c3)c3c(N)ncnc32)C1`, the Potency entry in experiment [1], in experiment [2], in experiment [4] and in experiment [5] was “inactive” in each case. Moreover, in experiment [3], the Potency was 6.75 µM (active).

Take `O=C(NO)c1cnc(N2CCN(S(=O)(=O)c3ccc4ccccc4c3)CC2)nc1`: the Potency result in experiment [1], in experiment [2], in experiment [3], in experiment [4] and in experiment [5] was “inactive” in each case.

Regarding `CN1CCN(c2ccc(Nc3cc(-c4cccc(-n5ccc6cc(C7CC7)cc(F)c6c5=O)c4CO)cn(C)c3=O)nc2)CC1`, the Potency entry in experiment [1], in experiment [2], in experiment [3], in experiment [4] and in experiment [5] was “inactive” in each case.

As to `CN(C)c1cccc(Oc2cnc(Nc3cccc(O)c3)nc2)c1`, the Potency entry in experiment [1], in experiment [2], in experiment [3], in experiment [4] and in experiment [5] was “inactive” throughout.

For the compound `CC(C)(O)/C=C/C(=O)[C@](C)(O)[C@H]1[C@H](O)C[C@@]2(C)[C@@H]3CC=C4[C@@H](C[C@H](O[C@@H]5O[C@H](CO)[C@@H](O)[C@H](O)[C@H]5O)C(=O)C4(C)C)[C@]3(C)C(=O)C[C@]12C`, the Potency result in experiment [1], in experiment [2], in experiment [3], in experiment [4] and in experiment [5] was “inactive” each time.

`Cc1c(F)ccc(C(=O)Nc2cc([N+](=O)[O-])ccc2N2CCN(C)CC2)c1Cl`: the Potency entry in experiment [1], in experiment [2], in experiment [3], in experiment [4] and in experiment [5] was “inactive” each time.

As for `Cc1cc2c(N3CCCC3)nc(N3CCCC3)nc2n1C`, the Potency result in experiment [1], in experiment [2], in experiment [3] and in experiment [4] was “inactive” each time. In addition, in experiment [5], the Potency was 0.844 µM (active).

Turning to `CC1CCCC(O)CC(=O)c2c(O)cc(O)cc2CC(=O)O1` (stereo not given), the Potency result in experiment [1], in experiment [2], in experiment [3], in experiment [4] and in experiment [5] was “inactive” in each case.

For the compound `COC1C(OC(=O)/C=C/C=C/C=C/C=C/C(=O)O)CCC2(CO2)C1C1(C)OC1CC=C(C)C` (stereo not given), the Potency result in experiment [1], in experiment [2], in experiment [3], in experiment [4] and in experiment [5] was “inactive” in each case.

On to `Cc1[nH]c2ccccc2c1CCNCc1ccc(/C=C/C(=O)NO)cc1`, for which the Potency entry in experiment [1], in experiment [2], in experiment [3], in experiment [4] and in experiment [5] was “inactive” throughout.

The values are drawn from PubChem BioAssay (NCATS).
